Drawing on PubChem BioAssay (NCATS), this text covers Potency and outcome for 16 compounds.

Inconclusive results are not listed. Active and inactive are the calls of the source. Calls follow the shape of the dose curve; as a rule, active = well fitted inhibition curve with a large enough effect; inconclusive = small, poorly fitted or top-dose-only effect; inactive = flat fitted curve, though single readings scatter.

Experiment in all cases: qHTS profiling for inhibitors of Plasmodium falciparum proliferation (AID 504749); also: nearly all actives have a fitted effect of over 60% in size
Common to all, as to conditions: P. falciparum in erythrocytes, SYBR Green DNA, 72 h; series mostly up to 28.7 µM

The subject of assay [1] is CP217. The procedure, abridged:
(§1)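 In a 72 h erythrocytic culture (37 C, humidified, 5% CO2) at 2.5% hematocrit and 0.3% starting parasitemia, compounds were tested; SYBR Green I in detergent lysis buffer stained parasite DNA overnight.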

For assay [2], the system named is CP237. In outline: as §1
Assay [3] deals with CP238. The procedure, abridged: as §1
The test system of assay [4] is CP247. The procedure, abridged: as §1
Assay [5] has as its system CP250. The procedure, abridged: as §1
Assay [6] concerns CP252. The procedure, abridged: as §1
Assay [7] relates to CP256. In outline: as §1
Assay [8] concerns CP260. In outline:
as §1

Assay [9] deals with CP262. The procedure, abridged: as §1
In assay [10] the test system is CP265. In outline: as §1
Potency is read from the fitted curve at half-maximal effect.

Take `O=C(O)c1nc(=O)[nH]c(=O)[nH]1`: the Potency result in [1], in assay [2], in [3], in assay [5], in [6] and in [8] was “inactive” in each case. Moreover, the Potency result in assay [10] was “inactive”. In addition, the call in [4], in [7] and in [9] was inactive.
Take `Cc1cc2nc3c(=O)[nH]c(=O)nc-3n(CC(O)C(O)C(O)CO)c2cc1C` (stereo not given): the Potency result in [1], in assay [2], in [3], in assay [5], in [6] and in assay [8] was “inactive” throughout. Moreover, the Potency entry in [10] is “inactive”. Moreover, the compound was called inactive in [7] and in [9].
For the compound `COc1ccnc(CS(=O)c2nc3ccc(OC(F)F)cc3[nH]2)c1OC` (stereo not given), the Potency entry in [1], in assay [2], in assay [3], in [5], in assay [6] and in [8] was “inactive” each time. For the same compound, the Potency entry in assay [10] was “inactive”. For the same compound, the call in assay [4], in assay [7] and in assay [9] was inactive.
For `NS(=O)(=O)c1cc(Cl)c(Cl)c(S(N)(=O)=O)c1`, the Potency result in assay [1], in [2], in [3], in [5], in assay [6] and in [8] was “inactive” in each case. In addition, the Potency entry in assay [10] was “inactive”. For the same compound, the result in [4], in assay [7] and in [9] was inactive.
As to `COc1c(C)c2c(c(O)c1CC=C(C)CCC(=O)OCCN1CCOCC1)C(=O)OC2`, the Potency in [1] was 7.94 µM (active); in assay [2] it was 8.91 µM (active); in assay [3], 7.94 µM (active); in assay [5], 7.94 µM (active); in assay [6] it was 8.91 µM (active); in [8], 11.2 µM (active). In addition, the Potency in assay [10] is 7.94 µM (active).
Take `Fc1ccc(C(c2ccc(F)cc2)N2CCN(CC=Cc3ccccc3)CC2)cc1`: the compound was classed as inactive in assay [9].
As to `COc1cc2c(cc1OC)CC(=O)N(CCCN(C)C[C@H]1Cc3cc(OC)c(OC)cc31)CC2`, the Potency entry in [1], in assay [3], in [5], in [6], in assay [8] and in assay [10] was “inactive” throughout. Also, the result in [4], in assay [7] and in [9] was inactive.
In the case of `N#CC(c1ccc(Cl)cc1)c1c(Cl)cc(-n2ncc(=O)[nH]c2=O)cc1Cl` (stereo not given), the Potency entry in [1], in assay [2], in assay [3], in assay [5], in assay [6] and in [8] was “inactive” each time. Further, the Potency result in assay [10] is “inactive”. Besides, the compound was classed as inactive in [4], in assay [7] and in assay [9].
As to `CS(=O)(=O)c1ccc(C2=C(c3ccccc3)C(=O)OC2)cc1`, the Potency result in assay [1], in assay [2], in assay [3], in assay [5], in [6] and in assay [8] was “inactive” throughout. Further, the Potency entry in [10] is “inactive”. Besides, the outcome in assay [4], in assay [7] and in assay [9] was inactive.
As to `C=C1c2cccc(O)c2C(O)=C2C(=O)[C@@]3(O)C(O)=C(C(N)=O)C(=O)[C@@H](N(C)C)[C@@H]3[C@@H](O)[C@H]12`, the Potency entry in assay [1], in assay [3], in assay [5], in [6] and in [10] was “inactive” each time. The call in assay [4], in [7] and in assay [9] was inactive.
As to `CC(C)CN(C[C@@H](O)[C@H](Cc1ccccc1)NC(=O)O[C@H]1CO[C@H]2OCC[C@H]21)S(=O)(=O)c1ccc(N)cc1`, the Potency entry in assay [1], in assay [2], in assay [3], in assay [5], in assay [6] and in [8] was “inactive” in each case. The Potency entry in [10] was “inactive”. Moreover, the outcome in [4], in [7] and in assay [9] was inactive.
As for `O=C1C(CCC(O)c2ccc(F)cc2)C(c2ccc(O)cc2)N1c1ccc(F)cc1` (stereo not given), the Potency entry in [1], in assay [2], in assay [3], in [5], in assay [6] and in assay [8] was “inactive” throughout. For the same compound, the Potency result in [10] was “inactive”. Moreover, the compound was called inactive in assay [4], in assay [7] and in [9].
With `CN1CCN2c3ncccc3Cc3ccccc3C2C1` (stereo not given), the Potency result in assay [1], in [2], in [3], in assay [5], in assay [6] and in [8] was “inactive” each time. Further, the Potency entry in assay [10] was “inactive”. Further, the compound was classed as inactive in [4], in assay [7] and in assay [9].
Turning to `CN1CC(=O)N2C(Cc3c([nH]c4ccccc34)[C@H]2c2ccc3c(c2)OCO3)C1=O` (stereo not given in full), the Potency result in assay [1], in [2], in assay [3], in assay [5], in assay [6] and in assay [10] was “inactive” throughout. In addition, the call in assay [4], in assay [7] and in assay [9] was inactive.
Regarding `Clc1ccc(COC(Cn2ccnc2)c2ccc(Cl)cc2Cl)c(Cl)c1` (stereo not given), the Potency in assay [1] is 3.16 µM (active); in assay [2] it was 3.55 µM (active).
Consider `N#Cc1c(N(CC(=O)O)CC(=O)O)sc(C(=O)O)c1CC(=O)O`, for which the Potency result in assay [1], in [2], in assay [3], in [5], in [6] and in [8] was “inactive” each time. The Potency result in assay [10] is “inactive”. Further, the outcome in assay [4], in [7] and in [9] was inactive.
